Screening data: PubChem, several laboratories
GDH-TPI inh = inhibits GDH-TPI coupling enzymes, artifact for Mtb FBA screen. GDH-TPI coupled enzyme counterscreen, NADH absorbance. inhibition, % at 4.8 µM. 1.2% of 360,000 active. AID 588335; in the data active means inhibition above about 30%;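 further: 0% = DMSO wells and 100% = wells lacking the enzyme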
FadD28 FP inh = inhibitors of Mycobacterium tuberculosis FadD28 bisubstrate binding | 0.22% of 360,000 active | FadD28 bisubstrate probe binding, fluorescence polarization | inhibition, % at 12.5 µM; in the data active means inhibition above about 8.5%, passing the limit was not always enough; inconclusive means no clear call, values can overlap the other calls
3CLpro inhibitor = SARS-CoV 3CLpro protease inhibition; 0.14% of 290,000 active; recombinant SARS-CoV 3CLpro, quenched FRET peptide cleavage; inhibition, % at 6 µM; AID 1706; P0C6X7; in the data active means inhibition above about 12%
BioA inh-1 = BioA (M. tuberculosis) enzyme inhibition. AID 602481. inhibition, % at 9.99 µM. 0.096% of 360,000 active. purified M. tuberculosis BioA enzyme, plate reader; in the data active means inhibition above about 40%; inconclusive means no clear call, values can overlap the other calls
Mtb FBA inh = inhibits M. tuberculosis FBA enzyme; P9WQA3; purified M. tuberculosis FBA, fluorescence read-out; inhibition, % at 1 µM; 2.3% of 360,000 active; AID 588726; in the data active means inhibition above about 27%;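 further: 0% = vehicle and 100% = reference inhibitor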
BioA inh-2 = Mtb BioA enzyme inhibition. shares compounds with BioA inh-1. purified BioA enzyme, plate reader, dose response. max activity, %. 310 tested, under 10 active;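 further: top concentration of the dilution series was 10 µM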
Target sequence (P9WQ81 whole entry, looked up): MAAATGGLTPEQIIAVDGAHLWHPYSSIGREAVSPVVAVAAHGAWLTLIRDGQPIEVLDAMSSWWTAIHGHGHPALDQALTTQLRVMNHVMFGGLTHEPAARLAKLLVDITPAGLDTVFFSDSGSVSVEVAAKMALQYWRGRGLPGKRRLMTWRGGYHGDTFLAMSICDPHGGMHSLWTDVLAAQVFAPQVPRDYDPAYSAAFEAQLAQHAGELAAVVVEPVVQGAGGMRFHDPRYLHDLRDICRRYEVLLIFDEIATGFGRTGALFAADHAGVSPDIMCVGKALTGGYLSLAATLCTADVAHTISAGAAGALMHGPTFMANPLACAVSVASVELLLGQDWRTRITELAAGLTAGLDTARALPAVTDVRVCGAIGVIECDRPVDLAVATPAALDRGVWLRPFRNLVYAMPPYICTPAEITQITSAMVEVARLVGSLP
HepG2 tox 2 = cytotoxicity in HepG2 cells; plate reader; 310 tested, under 10 active; shares compounds with BioA inh-1; max activity, %
3T3 cytotox 5 = kills NIH3T3 cells; NIH3T3 cytotoxicity, plate reader; 310 tested, under 10 active; activity change, negative = cytotoxicity, % at 26 µM; shares compounds with BioA inh-1
* marks the source's active call; other numbers are inactive results; i = inactive; u = inconclusive; x = no result shown; [ ] = another dose, or the depositor's remark. Shown are actives, neighbours in structure and some others; about 3.1% of the full set was active somewhere. Unless noted, how the calls were made is not given here.

SMILES | GDH-TPI inh | FadD28 FP inh | 3CLpro inhibitor | BioA inh-1 | Mtb FBA inh | BioA inh-2 | HepG2 tox 2 | 3T3 cytotox 5
O=C(NC1CCCc2c1cnn2-c1cc(F)cc(F)c1)c1ccc[n+]([O-])c1 (configuration not stated) | 8 | 1 | 0 | 65* | 0 | 4 | -7 | -2
COc1ccc(Nc2c(-c3ccc(OC)cc3)nc3cnccn23)cc1 | 29 | 0 | 1 | 46* | 2 | -7 | -6 | 1
CCC(C(=O)N1CCN(C(=O)c2ccco2)CC1)c1ccccc1 (configuration not stated) | -4 | -2 | -4 | 0 | -4 | x | x | x
O=C(c1cccc(F)c1)N1CC[C@@H]2[C@H](CO)Nc3ccc(-c4cccc(F)c4)cc3[C@@H]21 | x | x | x | 41* | x | -6 | i | -7
C[C@@H]1CN([C@@H](C)CO)C(=O)c2cc(-c3cccc(F)c3)cnc2O[C@@H]1CN(C)C | x | x | x | -1 | x | x | x | x
CCNC(=O)C[C@@H]1C=C[C@H](NS(=O)(=O)c2ccc(C)cc2)[C@@H](CO)O1 | x | x | x | -3 | x | x | x | x
Cc1nn2cc(-c3ccc(Cl)cc3)nc2s1 | 17 | -1 | -1 | -3 | 0 | x | x | x
O=C(Nc1ccc(N2CCOCC2)c(Cl)c1)c1cccnc1 | 6 | -4 | 7 | 47* | 0 | -3 | -16 | -6
CC(Oc1ccc(Cl)cc1Cl)C(=O)NCc1ccncc1 (configuration not stated) | 8 | 0 | 4 | 1 | 0 | x | x | x
O=S1(=O)N=C(N/N=C/c2ccccn2)c2ccccc21 | 18 | 1 | -2 | x | 0 | x | x | x
CC(=O)c1ccc(C(=O)N2CCCC(CO)(Cc3ccccc3C)C2)s1 (configuration not stated) | 4 | -2 | 4 | 54* | -1 | -7 | -7 | -4
Cc1cc(C(=O)CSc2nncs2)c(C)n1-c1ccc2c(c1)OCO2 | 13 | 0 | 4 | 49* | 1 | -10 | 10 | -6
O=C(c1cccc(F)c1)N1CC[C@@H]2[C@H]1c1cc(-c3cccc(F)c3)ccc1N[C@@H]2CO | x | x | x | 73* | x | 7 | i | -11[23.5 µM]
CCOc1ccc(C(=O)Nc2cc3c(cc2N2CCCC2)n(CC)c(=O)n3CC)cc1OCC | 10 | -1 | 2 | 57* | 10 | -10 | -12 | -14
COc1cc(/C=C/C(=O)Nc2ccc3[nH]c(=O)[nH]c3c2)cc(OC)c1OC | 12 | 5 | -6 | x | 3 | x | x | x
Cc1ccc(-c2nn(CCC(=O)Nc3cccnc3)c(=O)c3ccccc23)cc1 | -2 | -2 | -3 | 89* | 1 | -11 | 12 | -6
O=C(/C=C\c1cn(-c2ccccc2)nc1-c1ccccc1)Nc1nccs1 | 27 | 2 | 2 | x | -1 | x | x | x
CC=Cc1ccc2n(c1=O)C[C@H]1[C@H](CO)[C@@H](C(=O)NCC3CC3)[C@@H]2N1Cc1ccccc1F (mixture of isomers) | x | x | x | -2 | x | x | x | x
N#Cc1ccc(-c2ccc3c(c2)[C@@H]2[C@@H](CCN2C(=O)c2ccc(F)cc2)[C@@H](CO)N3)cc1 | x | x | x | 40* | x | 5 | i | -6
CCCC(CC)Sc1nc2c([nH]1)c(=S)n(C)c(=O)n2C (configuration not stated) | 20 | 1 | x | 4 | 4 | x | x | x
COc1ccc(OC)c(/C=N\NC(=O)c2ccc(=O)n(C)c2)c1 | 22 | -1 | -3 | 0 | 11 | x | x | x
COC(=O)N(C)C[C@@H]1OCc2ccccc2-c2c(n(C)c3ccccc23)C(=O)N([C@@H](C)CO)C[C@H]1C | x | x | x | 2 | x | x | x | x
COC(=O)[C@@H]1[C@@H](CO)[C@@H]2Cn3c(ccc(-c4ccccc4)c3=O)[C@@H]2N1Cc1cccc(F)c1 | x | x | x | 42* | x | 5 | i | -7
COc1cc(-c2n[nH]c(=S)n2C(C)c2ccccc2)cc(OC)c1OC (configuration not stated) | 0 | -3 | -1 | 64* | -1 | -5 | 20 | 1
O=C1CC(c2ccc3c(c2)OCCO3)Oc2ccccc21 (configuration not stated) | 7 | 0 | 7 | -1 | -1 | x | x | x
Cc1ccc(S(=O)(=O)N2CC[C@@H]3[C@@H](CO)N(C)c4ccc(-c5ccc(C#N)cc5)cc4[C@@H]32)cc1 | x | x | x | 1 | x | x | x | x
CCCNC(=O)C[C@@H]1CC[C@H]2[C@@H](COC[C@@H](O)CN2C(=O)c2cccnc2)O1 | x | x | x | -1 | x | x | x | x
